# Screens as filed in PubChem BioAssay.
# HSP90 refold inh – inhibitors of HSP90 luciferase refolding in rabbit reticulocyte lysate. inhibition, % at 5.6 µM. AID 1789. luciferase refolding luminescence, 3 h. 290,000 tested, 0.91% active;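 active = inhibition above the screen-wide mean plus 3 SD, computed separately per campaign, cut at about 16% in these data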;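 also: 0% = DMSO wells and 100% = 60 µM geldanamycin wells; inhibitors lower the luminescence because luciferase stays unfolded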
# ARNT-TACC3 inh – ARNT/TACC3 interaction disruption. Q9Y6A5. AlphaScreen His-ARNT PAS-B/GST-TACC3 binding, luminescence; TACC3 fragment carries E629A point mutation. inhibition, % at 9.99 µM. 390,000 tested, 0.66% active. AID 623870;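 active = mean inhibition of replicates at least 50% and at least half of replicates each reaching 50%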;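 also: 0% = complete ARNT plus TACC3 wells and 100% = ARNT alone without TACC3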
# HIF act – HIF pathway transcriptional activation; 300,000 tested, 0.32% active; U2OS HRE-luciferase reporter, luminescence; normalized: DMSO 0%, desferrioxamine 100%; activation, % at 7.5 µM (by protocol);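 active = mean activation of at least 10% of the iron chelator positive control signal, with at least half of replicates also reaching 10%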
# HSF1 inh – HSF1 inhibition; NIH3T3-HGL HSE-luciferase, MG132-induced, luminescence 8 h; stronger effect = lower value; 300,000 tested, 0.77% active; activity change, negative = inhibition, % at 7.5 µM (by protocol);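 active = more than half of replicate wells show activity change below -50%, luminescence cut by over half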;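 also: luciferase reports HSF-1 transcriptional activity via heat shock element; 0% = median of DMSO wells and -100% = zero luminescence signal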
# HSF-1 act – increases HSF-1 driven luciferase reporter signal; NIH3T3-HGL HSF-1 luciferase reporter, MG132, 8 h; 100% = twice DMSO control signal; activation, % at 9 µM; 300,000 tested, 1.7% active; AID 504408;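 active = mean replicate activation of at least 50% with a set share of replicates each reaching 50%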;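 also: 0% = median of the neutral control wells and 100% = twice that signal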
# Active calls of the source: *; . = not tested or not shown. Hits are enriched below; roughly 3.1% of the tested compounds scored in any of these assays.
SMILES,HSP90 refold inh,ARNT-TACC3 inh,HIF act,HSF1 inh,HSF-1 act
C=CCn1c(O)c(C(C)=NC2CCN(Cc3ccccc3)CC2)c(=O)[nH]c1=O,-0.9,.,-0.1,-87.8*,-90.6
C/C(=N\N1CCCCCC1)c1c(O)n(-c2ccc(C)cc2)c(=O)[nH]c1=O,0.5,-1.1,0.3,-1.9,2.9
CC1(C)CC(=O)C(C2(O)C(=O)NC(=O)NC2=O)=C(O)C1,4.9,22.9*,0.0,-4.9,1.7
O=C(O)[C@@H]1[C@@H](CO)[C@@H]2Cn3c(cccc3=O)[C@H]1N2C(=O)c1ccccc1,.,8.9,.,.,.
C=C1C(=O)O[C@@H]2C[C@@H](C)[C@@H]3C=CC(=O)[C@@]3(C)[C@@H](OC(=O)CC(=O)O[C@H]3[C@@H]4C(=C)C(=O)O[C@@H]4C[C@@H](C)[C@@H]4C=CC(=O)[C@]43C)[C@H]12,.,0.6,-6.5,-95.7*,-95.8
C=CCn1c(O)c(C(CC)=NCC2CCCO2)c(=O)[nH]c1=O (configuration not stated),-0.5,-8.2,-0.3,29.8,64.9*
CC(=Nc1c(C)n(C)n(-c2ccccc2)c1=O)c1c(O)n(Cc2ccccc2)c(=O)[nH]c1=O,-2.2,8.0,-0.1,5.5,21.5
NC(=O)c1cn(C2OC(CO)C(O)C2O)c2ncnc(N)c12 (configuration not stated),1.9,-5.1,-3.1,-66.2*,-64.3
Cc1c(N=Nc2c(O)[nH]c(=O)[nH]c2=O)c(=O)n(-c2ccccc2)n1C,2.8,65.4*,0.6,-2.6,0.4
C=CCn1c(O)c(/C(C)=N/N2CCCCC2)c(=O)[nH]c1=O,2.4,-2.7,-0.2,25.4,67.0*
C=CCn1c(O)c(C(C)=NC2CC2)c(=O)[nH]c1=O,-2.6,3.8,0.1,5.2,15.2
C=CCn1c(O)c(C(C)=NCCN2CCCCC2)c(=O)[nH]c1=O,-1.5,.,0.0,-4.5,-6.3
CCC(=NCc1ccco1)c1c(O)n(C2CCCCC2)c(=O)[nH]c1=O,0.1,4.2,-0.3,29.2,66.4*
CCC(=NCC1CCCO1)c1c(O)n(-c2ccccc2C)c(=O)[nH]c1=O (configuration not stated),2.4,-0.3,-0.4,-2.9,2.6
Cc1ccc(N2C(=O)NC(=O)/C(=C\C=C\c3ccco3)C2=O)cc1C,4.0,-3.8,-0.1,89.8,146.3*
Cc1cc(N2CCCC2)ccc1C=C(C#N)C#N,2.2,1.7,-0.3,-7.2,-1.8
O=C1NC(=O)N(Cc2ccccc2)C(=O)/C1=C\C=C\c1ccco1,3.3,-4.5,1.4,31.8,71.2*
O=C(Nc1ccc(Cl)c(Cl)c1)c1ccco1,-2.1,-2.1,4.4,10.4,-1.4
C=C1C(=O)OC2CC(C)C3C=CC(=O)C3(C)C(O)C12 (configuration not stated),.,19.1,.,.,.
COc1ccc(-c2ccc([C@H]3[C@@H](CO)N4CCCCN(C(=O)Cc5ccccc5)C[C@@H]34)cc2)cc1,.,0.8,.,.,.
N#CC(C#N)=Cc1ccc(C=C(C#N)C#N)cc1,48.7*,8.1,.,.,.
CCn1nc(-c2ccccc2)nc2c(=O)n(C)c(=O)nc1-2,83.4*,-40.1,-0.9,.,.
O=C(O)[C@@H]1[C@@H](CO)[C@@H]2Cn3c(ccc(-c4ccccc4)c3=O)[C@H]1N2C(=O)C1CCCCC1,.,-5.7,.,.,.
Cc1ccc2nc3c(cc2c1)CC1(C(=O)N(C)C(=O)N(C)C1=O)C1CCCCN31 (configuration not stated),0.2,2.3,2.8,37.7,81.2*
O=C(Cc1ccncc1)N1CCCCN2[C@H](CO)[C@H](c3ccc(C#Cc4ccccc4F)cc3)[C@H]2C1,.,-2.3,.,.,.
SMILES,HSP90 refold inh,ARNT-TACC3 inh,HIF act,HSF1 inh,HSF-1 act
COC(=O)[C@@H]1[C@@H](CO)[C@@H]2Cn3c(ccc(-c4ccccc4F)c3=O)[C@H]1N2,.,1.8,.,.,.
O=C(c1cccnc1)c1cc2ccccc2[nH]1,-3.5,.,15.7*,1.3,8.6
C=C1C(=O)O[C@H]2C[C@@H](C)[C@@H]3C=CC(=O)[C@@]3(C)C[C@H]12,.,.,7.0,-63.9*,-68.3
CC(C)(O)/C=C/C(=O)C(C)(O)C1C(O)CC2(C)C3CC=C4C(C=C(O)C(=O)C4(C)C)C3(C)C(=O)CC12C (configuration not stated),.,9.1,.,69.1*,69.1*
C=C1C(=O)O[C@H]2[C@H]1[C@H](OC(=O)CC(=O)O[C@@H]1C[C@@H](C)[C@@H]3C=CC(=O)[C@@]3(C)[C@H]3OC(=O)C(=C)[C@H]13)C[C@@H](C)[C@H]1C=CC(=O)[C@]12C,.,12.9,1.4,34.6,31.0
O=C1NC(=O)N(Cc2ccco2)C(=O)/C1=C/C=C/c1ccco1,2.0,-12.0,2.6,14.5,31.3
C=CCn1c(O)c(C(C)=NCCCn2ccnc2)c(=O)[nH]c1=O,2.9,83.5*,0.0,-2.6,-4.5
CC/C(=N\N1CCCCCC1)c1c(O)n(-c2ccc(C)cc2)c(=O)[nH]c1=O,-0.1,-14.3,12.4*,-4.9,2.5
COCCNC(=O)c1c(NC(=O)c2ccc(Br)o2)n(Cc2ccccc2)c2nc3ccccc3nc12,0.0,-6.9,1.8,29.7,65.9*
Cc1c(N=Cc2c(O)n(C)c(=O)[nH]c2=O)c(=O)n(-c2ccccc2)n1C,0.6,.,-0.1,1.5,-11.8
COC(=O)C1=C(C(=O)OC)SC2(S1)C(C(=O)OC)=C(C(=O)OC)Sc1c2ssc1=O,.,67.6*,.,.,.
CC=Cc1ccc2n(c1=O)C[C@H]1[C@H](CO)[C@@H](C(=O)OC)[C@@H]2N1C(=O)CC1CC1 (mixture of isomers),.,-3.1,.,.,.
Cc1c(N=Nc2c(O)n(-c3ccc(Br)cc3)c(=O)[nH]c2=O)c(=O)n(-c2ccccc2)n1C,2.1,61.1*,0.4,4.0,34.3
O=C1NC(=O)C(Nc2ccc(Cl)c(Cl)c2)C(=O)N1,.,24.9*,.,.,.
N#Cc1cccc(-c2ccc([C@@H]3[C@@H](CO)N4CCCCN(C(=O)Cc5ccccc5)C[C@H]34)cc2)c1,.,2.0,.,.,.
CCN1CCN(c2ccc([N+](=O)[O-])cc2C=C2C(=O)NC(=O)NC2=O)CC1,-1.9,-3.9,24.2*,-8.2,0.1
CCCC[N+]12CCC(CC1)C(C(O)(c1ccccc1)c1ccccc1)C2 (configuration not stated),3.2,-5.0,-0.4,-65.3*,-71.3
COC(=O)[C@@H]1[C@@H](CO)[C@@H]2Cn3c(ccc(-c4ccc(F)cc4)c3=O)[C@H]1N2Cc1ccccc1,.,-7.0,.,.,.
O=C(O)[C@H]1[C@H](CO)[C@H]2Cn3c(ccc(-c4ccccc4)c3=O)[C@@H]1N2CC1CCCCC1,.,-6.6,.,.,.
COc1ccc(-c2ccc([C@@H]3[C@H](CO)N4CCCCN(C(=O)Cc5ccccc5)C[C@@H]34)cc2)cc1,.,4.9,.,.,.
CC(=NCCCn1ccnc1)c1c(O)n(-c2ccccc2)c(=O)[nH]c1=O,-7.8,10.6,-0.4,-6.2,4.0
CC=Cc1ccc2n(c1=O)C[C@H]1[C@H](CO)[C@@H](C(=O)O)[C@@H]2N1S(=O)(=O)c1ccccc1F (mixture of isomers),.,2.8,.,.,.
